Assay results taken from PubChem BioAssay (NCI).
The panel holds about 83,000 compounds, 20% with a hit somewhere; the sample as a whole holds those more often.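 Cell lines were cultured in 96-well plates, exposed to a single compound concentration, and assessed for percent growth 48 hours later.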 Activity calls are given as the source filed them. The calls were made as follows: active = growth percent below 10; inactive = the rest.

These molecules were tested on HL-60(TB) leukemia (assay: NCI-60 one-dose screen, 48 h (100 = growth as untreated, 0 = no growth, -100 = all killed)). Settings: 10 µM unless noted.

Row | SMILES | growth
1 | C=CCn1c(SCC(=O)c2ccccc2)nnc1-c1c[nH]c2ccccc12 | 95.6% (inactive)
2 | O=C1Nc2ccccc2/C1=C/c1ccc(CO)n1-c1ccc(Cl)cc1 | 15.8% (inactive)
3 | CC[C@]12C=CCN3CC[C@@]4(c5ccc(OC)cc5N(C)[C@H]4[C@@](O)(C(=O)OC)[C@@H]1OC(=O)CCN1CCc4ccccc4C1)[C@@H]32 | 80.4% (inactive)
4 | Cc1nc(-c2cc3ccccc3oc2=O)ccc1C(=O)/C=C/c1ccc(Cl)c(Cl)c1 | 97.9% (inactive)
5 | CC(Nc1c(C#N)cnc2ccc(-c3cncc(-c4n[nH]c(=O)o4)c3)cc12)c1ccccc1 (stereo not given) | 14.9% (inactive)
6 | O=C(Nc1ccc2c(ccn2Cc2ccccn2)c1)c1ccnnc1 | 145% (inactive)
7 | CC1=CC(=O)CC(C)(C)[C@@]1(O)/C=C/C(C)=C\C(=O)O | -41.9% (active)
8 | CNC(=O)c1cc(Oc2ccc3nc(NC(=O)c4ccc(CN5CCN(C)CC5)c(C(F)(F)F)c4)sc3c2)ccn1 | 11.3% (inactive)
9 | CN1CCN(c2nc(-c3csc(-c4ccccc4)n3)cc3ccccc23)CC1 | 6.57% (active)
10 | Oc1ccc(-c2nc3ccc(/C(=N\N=C\c4ccc(Cl)cc4)c4ccccc4)cc3[nH]2)cc1 | 27.5% (inactive)
11 | COC(=O)Nc1ccc(-c2nc(-c3cccc(O)c3)c(-c3ccnc(Br)c3)[nH]2)cc1 | 28.1% (inactive)
12 | O=C(CCCCCCN1CC(=O)N2[C@@H](c3ccc(Cl)s3)c3[nH]c4ccccc4c3C[C@H]2C1=O)NO | 1.42% (active)
13 | C#C[C@]1(O)CC[C@H]2[C@@H]3CC=C4c5sc(Nc6cc(C)cc(C)c6)nc5CC[C@]4(C)[C@H]3CC[C@@]21C | -2.89% (active)
14 | COc1cc2nc(-c3ccc(C(F)(F)F)cc3)cc(OCCCNCC3CCCO3)c2cc1OC (stereo not given) | 11.9% (inactive)
15 | CC(C)SC1=NC(=C(C(=N1)NC2=ClC=CC=C2)C#N)C3=CC=CC=C3 | 84.5% (inactive)
16 | O=C1CC2(CCOCC2)Oc2ncccc21 | 13.3% (inactive)
17 | O=C1NC(=C(Cl)Cl)/C(=N/S(=O)(=O)N2CCCCC2CC2(C(F)(F)F)N=N2)N1 (stereo not given) | 1.49% (active)
18 | Oc1ccccc1-c1nnc(SCc2ccc(O)c3ncccc23)o1 | 26.3% (inactive)
19 | [Cl][Ru].c1ccc(-c2cccc(-c3ccccn3)n2)nc1.c1ccc(-c2ccnc3c2ccc2c(-c4ccccc4)ccnc23)cc1 | -10.5% (active)
20 | O=C(NCCn1ccnc1)c1ccc(-c2nc3ccc4[nH]ncc4c3c3c2CCCC3)cc1 | 76.9% (inactive)

Row | SMILES | growth
21 | CCCCN1C(=O)/C(=c2\sc3n(c2=O)C2C(NN=3)N(CC)C(=O)N2CC)c2cc(C)ccc21 (stereo not given) | 93.2% (inactive)
22 | Cc1[nH]c(C(=O)Nc2ccccc2OCc2cccc(C(=O)N3CCC[C@@H](N)C3)c2)c(Cl)c1Cl | -67.7% (active)
23 | CC1CCc2c(sc3nc(SCC(=O)N/N=C/c4cccc(O)c4O)n(-c4ccccc4)c(=O)c23)C1 (stereo not given) | 93.6% (inactive)
24 | Nc1ncc(-c2ccc3ncnc(N4CCc5cc(F)c(Cl)cc54)c3c2)cn1 | 7.66% (active)
25 | COc1cc(/C=C/C(=O)c2cc(OC)c(OC)c(OC)c2)ccc1Oc1nc(NCCO)nc(N2CCOCC2)n1 | -5.23% (active)
26 | CC(C)Sc1nc(-c2ccccc2)c(C#N)c(N2CCOCC2)n1 | 105% (inactive)
27 | COc1cc(OC)c(S(N)(=O)=O)cc1C(=O)/C=C/c1ccc(C)cc1 | 6.73% (active)
28 | COc1ccc(S(=O)(=O)NCCCNc2nccc(-c3cn(C(C)(C)C)nc3-c3ccc(Cl)c(OC)c3)n2)cc1 | 124% (inactive)
29 | COc1ccc2c(c1)c(/C=N/Nc1ccnc3cc(Cl)ccc13)cn2C | -52.2% (active)
30 | O=c1[nH]c2ccccc2cc1CSc1ccccc1Nc1nccc(-c2ccc(C(F)(F)F)cc2)n1 | 90% (inactive)
31 | Cc1nn(-c2ccccc2)cc1/C=N/Nc1nc(Nc2ccccc2)nc(Nc2ccc(S(N)(=O)=O)cc2)n1 | 4% (active)
32 | O=C(CCC(=O)N1CCOCC1)OCCCCCCSc1ccc([N+](=O)[O-])c2nonc12 | -45.4% (active)
33 | CN1CCN(Cc2ccc(NC(=O)c3cncc(C#Cc4cnc5ccc(OC6CCOCC6)nn45)c3)cc2C(F)(F)F)CC1 | -43.8% (active)
34 | Cc1ccc(NC(=O)Nc2nc3ccc([N+](=O)[O-])cc3s2)cc1 | -17.2% (active)
35 | CC(=O)Nc1cccc(Nc2nc(N[C@H](C)c3ccccc3)c3ccccc3n2)c1 | 13.6% (inactive)
36 | Cc1ccc(NC(=O)c2ccc(CN3CCN(C)CC3)c(C(F)(F)F)c2)cc1Oc1ccc(-c2[nH]nc3ncnc(N)c23)cc1 | 113% (inactive)
37 | O=C(Nc1cc(Cl)cc(Cl)c1)Nc1ccc2oc(=O)ccc2c1 | 0.984% (active)
38 | CN(C)CCCNc1c2ccccc2nc2c1oc1ccc(Cl)cc12 | -1.29% (active)
39 | O=C(O)c1ccc(-n2cc(CNc3ccc(Cl)cc3)c(-c3ccc(F)cc3)n2)cc1 | 111% (inactive)
40 | Cc1ccc(-c2cc3nc(C(Cl)Cl)nc(-c4ccco4)n3n2)cc1 | -11.9% (active)
